This is an account of results in the antibiotic and cytotoxicity screens of Wong et al. (2023).

Screen size: about 39,000 compounds; about 1,500 (3.8%) were called active. Only a selection was taken, and actives are over-represented in it overall.

For this test, the system named is HSkMC (human skeletal muscle cells). The experiment in a line: cytotoxicity call (relative viability < 0.9). The settings on record: 10 µM.
For the molecule `CCS(=O)(=O)N1C[C@]2(CN(C2)C(=O)Nc2ccc3c(c2)OCO3)c2c(n(c3cc(ccc23)OC)C)[C@H]1CO`, the cytotoxicity call is “inactive”.
With `COc1ccc(S(=O)(=O)N(C)C[C@H]2Oc3c(NC(=O)c4cc(C)nn4C)cccc3C(=O)N([C@H](C)CO)C[C@H]2C)cc1`, the cytotoxicity call is “inactive”.
The result for `O=C(C[C@@H]1CC[C@@H]2[C@H](COC[C@@H](O)CN2S(=O)(=O)c2ccc(Cl)cc2)O1)NCC1CCCCC1` reads “inactive”; that for `CCS(=O)(=O)Nc1ccc2c(c1)/C(=C(/Nc1ccc(CN3CCCCC3)cc1)c1ccccc1)C(=O)N2`, “active”; that for `C[C@H]1CN([C@@H](C)CO)C(=O)Cc2cc(NC(=O)Cc3ccccc3)ccc2O[C@H]1CN(C)C(=O)Nc1cccc2ccccc12`, “inactive”.
On to `C[C@H]1CCCCO[C@H](CN(C)C(=O)Nc2ccccc2)[C@@H](C)CN([C@@H](C)CO)C(=O)c2cc(NC(=O)CCC(F)(F)F)ccc2O1`, for which the cytotoxicity call was “inactive”.
As to `C[C@H](CO)N1C[C@H](C)[C@@H](CN(C)C(=O)Nc2ccc(C(F)(F)F)cc2)Oc2ccc(NC(=O)Cc3cn(C)c4ccccc34)cc2C1=O`, the cytotoxicity call was “inactive”.
As for `COc1ccc([Si](C)(C)[C@H]2[C@H](CCO)O[C@@]3(C(=O)N(Cc4ccccc4)c4ccc(N5C(=O)c6cccc7cccc5c67)cc43)[C@@H]2C)cc1`, the entry is “inactive”; as for `C[C@@H]1CN([C@@H](C)CO)C(=O)Cc2cc(NC(=O)CCCCCC(=O)Nc3ccccc3N)ccc2O[C@H]1CN(C)Cc1ccccc1`, “inactive”.
On to `C[C@@H]1CN([C@@H](C)CO)C(=O)c2cc(C#CC3(O)CCCC3)cnc2O[C@@H]1CN(C)C(=O)C1CCOCC1`, for which the cytotoxicity call was “inactive”.
The result for `C[C@@H]1CN([C@@H](C)CO)C(=O)c2cc(NS(=O)(=O)c3cccs3)ccc2O[C@@H](C)CCCCO[C@@H]1CN(C)C(=O)Nc1ccccc1` reads “inactive”; that for `C[C@H](CO)N1C[C@H](C)[C@@H](CN(C)Cc2ccc3c(c2)OCO3)Oc2ccc(NC(=O)Cn3cnnn3)cc2CC1=O`, “inactive”.
As for `Cc1noc(C)c1NC(=O)Nc1ccc2c(c1)C(=O)N([C@H](C)CO)C[C@@H](C)[C@H](CN(C)C(=O)Nc1ccc(C(F)(F)F)cc1)O2`, the entry is “inactive”.
As for `CN(C)S(=O)(=O)c1ccc(CN)cc1`, the entry is “inactive”; as for `C[C@@H]1CN([C@@H](C)CO)C(=O)CCCn2cc(nn2)CO[C@@H]1CN(C)S(=O)(=O)c1ccc2c(c1)OCCCO2`, “inactive”.
In the case of `Nc1ncnc2c1ncn2[C@@H]1O[C@H](CO)[C@@H](O)[C@@H]1O`, the cytotoxicity call is “inactive”.
As for `CO[C@H]1CN(C)C(=O)c2cc(NC(=O)NC3CCCCC3)ccc2OC[C@H](C)N(CCc2ccccc2)C[C@@H]1C`, the entry is “inactive”.
Turning to `C[C@H]1CN([C@@H](C)CO)C(=O)Cc2cc(NS(=O)(=O)c3ccccc3)ccc2O[C@@H]1CN(C)Cc1ccc(Oc2ccccc2)cc1`, the cytotoxicity call was “active”.
The result for `Cc1ccc(S(=O)(=O)Nc2ccc3c(c2)C(=O)N([C@H](C)CO)C[C@H](C)[C@H](CN(C)C(=O)Nc2cccc4ccccc24)OCCCC[C@H](C)O3)cc1` reads “active”; that for `Cc1noc(C)c1NC(=O)Nc1ccc2c(c1)C(=O)N([C@H](C)CO)C[C@H](C)[C@H](CN(C)Cc1ccncc1)OCCCC[C@H](C)O2`, “inactive”; that for `C[C@@H]1CN([C@H](C)CO)C(=O)c2cc(NC(=O)Nc3ccc4c(c3)OCO4)ccc2O[C@@H](C)CCCCO[C@@H]1CN(C)Cc1ccc(C(F)(F)F)cc1`, “inactive”.
The result for `COC(=O)c1cc(S(C)(=O)=O)ccc1OC` reads “inactive”; that for `O=C(OC[C@H]1O[C@@H](OC(=O)c2cc(O)c(O)c(O)c2)[C@H](O)[C@@H](O)[C@@H]1O)c1cc(O)c(O)c(O)c1`, “inactive”.
The result for `CCS(=O)(=O)NCC[C@H]1CC[C@@H](NS(=O)(=O)c2ccccc2C)[C@@H](CO)O1` reads “inactive”; that for `CCCC(=O)Nc1nc2[nH]c(C)cc(=O)n2n1`, “inactive”.
As for `CCc1c(O)cc(O)c(C(=O)c2ccc(OCCN3CCOCC3)c(OC)c2)c1CC(=O)N(CCOC)CCOC`, the cytotoxicity call was “active”.
The result for `COc1ccc(NC(=O)N(C)C[C@H]2OCCCC[C@@H](C)Oc3ccc(NC(=O)Nc4ccc(C(F)(F)F)cc4)cc3C(=O)N([C@@H](C)CO)C[C@H]2C)cc1` reads “inactive”; that for `COc1ccc2c3c([nH]c2c1)[C@@H](CO)N(C[C@]13CCN(CC1)S(=O)(=O)c1cn(cn1)C)C(=O)Nc1ccc(cc1)F`, “inactive”; that for `N/C(=N/O)c1cnc2n(c1=O)CCS2`, “inactive”.
As for `C[C@@H]1CN([C@@H](C)CO)C(=O)c2cccc(NC(=O)Nc3ccc(C(F)(F)F)cc3)c2O[C@H]1CN(C)S(=O)(=O)c1ccc(Cl)cc1`, the entry is “inactive”; as for `C[C@@H]1CCCCO[C@H](CN(C)CC2CC2)[C@@H](C)CN([C@H](C)CO)C(=O)c2cc(NC(=O)CCC(F)(F)F)ccc2O1`, “inactive”; as for `C[C@@H]1CCCCO[C@H](CN(C)C(=O)Nc2ccc3c(c2)OCO3)[C@H](C)CN([C@@H](C)CO)C(=O)c2cc(NS(=O)(=O)c3ccc(F)cc3)ccc2O1`, “inactive”.
The result for `C[C@H](CO)N1C[C@H](C)[C@@H](CN(C)Cc2ccccc2)OCCCC[C@H](C)Oc2ccc(NC(=O)Nc3ccc(C(F)(F)F)cc3)cc2C1=O` reads “active”; that for `C[C@H]1CN([C@@H](C)CO)C(=O)c2cc(C#CC3(O)CCCC3)cnc2O[C@H]1CN(C)C(=O)C1CCCCC1`, “inactive”.
Consider `C[C@@H]1CO[C@]2(O[C@H]3C[C@H]4[C@H]5C[C@H](O[C@H]6O[C@@H](C)[C@@H](O)[C@@H](O[C@@H]7O[C@@H](C)[C@H](O)[C@@H](O)[C@H]7O)[C@@H]6O)[C@H]6C[C@@H](O)CC[C@]6(C)[C@@H]5CC[C@]4(C)[C@H]3[C@@H]2C)[C@@H](O)C1`, for which the cytotoxicity call was “inactive”.
As for `Cc1noc(C)c1S(=O)(=O)N(C)C[C@@H]1Oc2ccc(NS(=O)(=O)c3cccs3)cc2CC(=O)N([C@H](C)CO)C[C@H]1C`, the entry is “inactive”; as for `CC(C)(C)C(=O)N1CCNCC1`, “inactive”; as for `C[C@@H]1CN([C@@H](C)CO)S(=O)(=O)c2ccc(-c3cncnc3)cc2O[C@@H]1CN(C)C(=O)C1CCCCC1`, “inactive”.
The result for `CNC[C@H]1OCCCC[C@H](C)Oc2ccc(NS(=O)(=O)c3cn(C)cn3)cc2C(=O)N([C@@H](C)CO)C[C@@H]1C` reads “inactive”; that for `C=CC(C)(C)c1[nH]c2ccccc2c1C1=C(O)C(=O)C(c2c[nH]c3c(CC=C(C)C)cccc23)=C(O)C1=O`, “active”.
As for `CO[C@@H](C(=O)N(C)C[C@H]1OCc2ccccc2-c2c(n(C)c3ccccc23)C(=O)N([C@H](C)CO)C[C@@H]1C)c1ccccc1`, the entry is “inactive”.
As for `CC(C)(C)OC(=O)C[C@@H]1CC=CC[C@@H](CC(=O)N[C@@H](CO)Cc2ccccc2)C(=O)N[C@@H](C(C)(C)C)COC1=O`, the cytotoxicity call was “inactive”.
The result for `C[C@@H]1CN([C@H](C)CO)C(=O)c2cc(NC(=O)Nc3ccc(F)cc3)ccc2O[C@@H](C)CCCCO[C@@H]1CN(C)CC1CCCCC1` reads “active”.
As for `COc1cc(Nc2ncc(F)c(Nc3ccc4c(n3)N(COP(=O)(O)O)C(=O)C(C)(C)O4)n2)cc(OC)c1OC`, the cytotoxicity call is “active”.
The result for `C[C@@H]1CN([C@@H](C)CO)C(=O)c2cc(NC(=O)Nc3cccc4ccccc34)ccc2O[C@@H](C)CCCCO[C@H]1CN(C)Cc1ccccc1` reads “inactive”.
As for `COc1ccc2c3c(n(c2c1)C)[C@@H](CO)N(CC1CC1)C[C@]13CCN(CC1)S(=O)(=O)c1cn(cn1)C`, the entry is “inactive”; as for `C[C@H](CO)N1C[C@H](C)[C@H](CN(C)Cc2ccc(C(F)(F)F)cc2)Oc2ccc(NC(=O)Cn3cnnn3)cc2CC1=O`, “inactive”.
Turning to `COc1ccc(NC(=O)Nc2ccc3c(c2)CC(=O)N([C@H](C)CO)C[C@@H](C)[C@@H](CN(C)Cc2ccc(Oc4ccccc4)cc2)O3)cc1`, the cytotoxicity call was “inactive”.
On to `COc1ccc(CN(C)C[C@H]2OCCCC[C@@H](C)Oc3ccc(NC(=O)Nc4cccc5ccccc45)cc3C(=O)N([C@@H](C)CO)C[C@@H]2C)cc1`, for which the cytotoxicity call was “inactive”.
